Data on four molecules can be found in PubChem BioAssay.

Calls of active or inactive are those of the source. Unless noted, how the calls were made is not given here.

Experiment [1] in a line: compound effects on lung adenocarcinoma cell viability – A549, calcein-AM fluorescence, 48 h, basal, profiling panel (AID 1162). Further: test concentration not given here. As to conditions: higher = more signal.
A short description of experiment [2]: compound effects on differentiated 3T3-L1 adipocyte viability – cell-based, 3T3-L1 adipocytes, calcein-AM fluorescence, 48 h, basal, profiling panel (AID 1163). Further: test concentration not given here. The conditions noted are these: 3T3-L1 adipocytes viability, higher = more signal.
A short description of experiment [3]: compound effects on hepatocellular carcinoma cell viability – HepG2, calcein-AM fluorescence, 48 h, basal, profiling panel (AID 1164). Further: test concentration not given here. As to conditions: higher = more signal.
Experiment [4] in a line: compound effects on multiple myeloma cell viability – MM1S, calcein-AM fluorescence, 48 h, basal, profiling panel (AID 1165). Further: test concentration not given here. The conditions noted are these: higher = more signal.
The nature of experiment [5]: calcein-AM signal in unstimulated myeloma cells – cell-based, calcein-AM fluorescence, 48 h, PK04 Diversity Set, profiling panel (AID 1166).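 Further: cells grown under basal conditions without added stimulus; test concentration not given here.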 The conditions noted are these: RPMI8226 myeloma viability, higher = more signal.
Experiment [6] can be described thus: JC-1 mitochondrial signal, unstimulated HepG2 cells – cell-based, JC-1 fluorescence, 24 h, 100 nL compound, profiling panel (AID 1167). Further: test concentration not given here. As to conditions: HepG2 mitochondrial potential, higher = more signal.
A short description of experiment [7]: JC-1 mitochondrial signal, unstimulated adipocytes – cell-based, JC-1 fluorescence, 3T3-L1 adipocytes, 24 h, 100 nL compound, profiling panel (AID 1168). Further: test concentration not given here. The conditions noted are these: JC-1 mitochondrial fluorescence, higher = more signal, called active from +8 up or from −8 down.
A short description of experiment [8]: JC-1 mitochondrial signal, unstimulated myeloma cells – cell-based, JC-1 fluorescence, RPMI8226, 24 h, 100 nL compound, profiling panel (AID 1169). Further: test concentration not given here. The conditions noted are these: JC-1 mitochondrial potential fluorescence, higher = more signal.
The nature of experiment [9]: JC-1 mitochondrial signal, unstimulated MM1S myeloma – cell-based, JC-1 fluorescence, 24 h, 100 nL compound, profiling panel (AID 1170). Further: test concentration not given here. The conditions noted are these: MM1S mitochondrial potential, higher = more signal.
Experiment [10] is described as follows: resazurin metabolic signal in A549 cells – cell-based, resazurin fluorescence, 24 h, PK04 Diversity Set, profiling panel (AID 1171). Further: test concentration not given here. The conditions noted are these: A549 viability, higher = more signal, called active from +8 up or from −8 down.
A short description of experiment [11]: resazurin metabolic signal in HepG2 cells – cell-based, resazurin fluorescence, 24 h, PK04 Diversity Set, profiling panel (AID 1172). Further: test concentration not given here. As to conditions: HepG2 viability, higher = more signal. Background: Resazurin is reduced to fluorescent resorufin, in cell work by metabolically active cells.
The nature of experiment [12]: budding yeast growth changes without added modifier – OD600, strain BY4716, 24 h, basal condition, primary screen (AID 1173). The conditions noted are these: S. cerevisiae BY4716 growth, OD600, 24 h; higher = more signal, called active from +8 up or from −8 down.
The nature of experiment [13]: viability profiling in MM1S myeloma cells – cell-based, resazurin fluorescence, basal, 24 h, PK04 Diversity Set, profiling panel (AID 1174). Further: test concentration not given here. As to conditions: higher = more signal, called active from +8 up or from −8 down.
Experiment [14] addresses Dihydroorotate dehydrogenase (quinone), mitochondrial (Plasmodium falciparum (isolate 3D7)) (UniProt Q08210). Nature of the experiment: inhibition of P. falciparum DHODH – biochemical, C-terminal His tag, absorbance 600 nm, primary screen (AID 1175).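 Further: recombinant parasite enzyme with a five histidine tag at its C terminus; test concentration not given here.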 As to conditions: PfDHODH enzyme, DCIP absorbance 600 nm; higher = more signal, called active from +8 up or from −8 down.
The nature of experiment [15]: inhibition of PAO1 biofilm formation – strain PAO1, LB-PBS medium, absorbance 600 nm, primary screen (AID 1176). Further: test concentration not given here. The conditions noted are these: P. aeruginosa PAO1 growth/biofilm, A600, 12 h; higher = more signal.
The nature of experiment [16]: growth modulation of vineyard yeast isolate – strain RM11-1a, OD600, basal, 24 h, primary screen (AID 1177).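 Further: cultures grown under basal conditions with no added stressor; test concentration not given here.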 The conditions noted are these: S. cerevisiae RM11-1a growth, OD600, 24 h; higher = more signal, called active from +8 up or from −8 down.
The nature of experiment [17]: growth of efflux-deficient E. coli DRC39 – strain DRC39, OD650, 24 h, E. coli filamentation inducers, primary screen (AID 1178).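 Further: growth measured as culture turbidity by optical density at 650 nm; test concentration not given here.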 The conditions noted are these: E. coli DRC39 acrAB, higher = more signal, called active from +8 up or from −8 down.
A short description of experiment [18]: growth of efflux-deficient E. coli DRC39 – strain DRC39, OD650, 48 h, E. coli filamentation inducers, primary screen (AID 1179).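 Further: screen aims at cell division blockers that make cells filament.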 The conditions noted are these: E. coli DRC39 delta-acrAB growth, higher = more signal, called active from +8 up or from −8 down.
Experiment [19] is described as follows: viability profiling in RPMI8226 myeloma cells – cell-based, resazurin fluorescence, basal, 24 h, PK04 Diversity Set, profiling panel (AID 1180).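 Further: RPMI8826 multiple myeloma cell line at 5000 cells per well; test concentration not given here.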 As to conditions: higher = more signal.
For experiment [20], the target named is E3 ubiquitin-protein ligase XIAP (Homo sapiens) (UniProt P98170). In words: small molecules binding XIAP protein – biophysical, small-molecule microarray, fluorescence 635 nm, primary screen (AID 1181).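 Further: score merges 667 nm emission and signal to noise over triplicate slides.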 As to conditions: higher = more signal.
Sequence of E3 ubiquitin-protein ligase XIAP (Homo sapiens) (P98170 whole entry, looked up): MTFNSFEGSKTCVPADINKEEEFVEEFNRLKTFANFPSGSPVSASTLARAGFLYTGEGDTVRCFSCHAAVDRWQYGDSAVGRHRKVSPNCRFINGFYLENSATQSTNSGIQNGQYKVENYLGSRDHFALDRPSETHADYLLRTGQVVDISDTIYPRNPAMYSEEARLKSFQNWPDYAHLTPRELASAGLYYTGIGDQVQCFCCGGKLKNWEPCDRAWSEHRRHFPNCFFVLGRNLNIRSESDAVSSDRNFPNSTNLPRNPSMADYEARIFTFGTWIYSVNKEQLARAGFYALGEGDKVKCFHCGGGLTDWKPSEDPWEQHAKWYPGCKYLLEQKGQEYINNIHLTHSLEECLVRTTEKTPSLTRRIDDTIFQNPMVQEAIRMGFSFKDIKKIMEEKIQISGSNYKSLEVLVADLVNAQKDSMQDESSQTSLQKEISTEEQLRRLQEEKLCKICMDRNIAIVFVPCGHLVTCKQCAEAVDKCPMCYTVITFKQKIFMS

Sequence of Dihydroorotate dehydrogenase (quinone), mitochondrial (Plasmodium falciparum (isolate 3D7)) (Q08210 whole entry, looked up): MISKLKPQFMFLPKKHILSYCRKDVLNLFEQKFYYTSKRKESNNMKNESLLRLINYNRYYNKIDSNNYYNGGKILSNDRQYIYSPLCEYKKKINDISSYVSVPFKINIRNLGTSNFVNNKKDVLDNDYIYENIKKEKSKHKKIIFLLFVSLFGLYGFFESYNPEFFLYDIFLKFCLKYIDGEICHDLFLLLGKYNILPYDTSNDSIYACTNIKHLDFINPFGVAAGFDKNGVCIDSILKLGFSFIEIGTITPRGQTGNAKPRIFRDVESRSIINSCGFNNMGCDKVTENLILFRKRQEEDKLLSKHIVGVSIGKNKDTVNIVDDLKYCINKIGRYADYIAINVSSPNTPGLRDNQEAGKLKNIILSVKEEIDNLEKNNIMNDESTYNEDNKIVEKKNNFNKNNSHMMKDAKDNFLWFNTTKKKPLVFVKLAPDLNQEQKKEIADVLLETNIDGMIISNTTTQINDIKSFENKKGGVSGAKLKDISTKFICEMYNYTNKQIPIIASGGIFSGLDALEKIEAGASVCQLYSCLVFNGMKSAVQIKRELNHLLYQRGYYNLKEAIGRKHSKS

Consider `C[C@@H](OCc1ccccc1)C1NC(=O)[C@@]23C(=O)N[C@@H](Cc4ccccc4)C2[C@H](C)[C@@]2(C)O[C@H]2C3/C=C/C/C=C\CNC(=O)[C@H](Cc2ccccc2)NC1=O` (stereo not given in full), for which the z-score is 0.247 in experiment [1]; 0.854 in [2]; 0.235 in [3]; -1.42 in [4]; -2.1 in experiment [5]; 0.637 in [6]. Further, the z-score in experiment [7] is -0.355 (inactive); in [8], -0.497; in experiment [9] it was 0.546; in [10], -0.792 (inactive); in [11] it was -0.515; in experiment [12], -1.29 (inactive). Moreover, the z-score was -0.614 (inactive) in [13]; 0.0359 (inactive) in [15]; -0.658 (inactive) in [16]; 2.13 (inactive) in [17]; 0.5 (inactive) in [18]; -0.302 in experiment [19]. Besides, the composite z-score in experiment [14] is -0.199 (inactive); in experiment [20], -0.0565.
As for `COCCOC(=O)N1C(=O)[C@@]2(c3cc(C#CC4(O)CCCCCC4)ccc31)[C@H](C(=O)NC[C@H](O)c1ccccc1)[C@H]1C(=O)O[C@H](c3ccccc3)[C@H](c3ccccc3)N1[C@@H]2c1ccc(O)cc1`, the z-score in [1] is 0.188; in experiment [2], -0.111; in [3] it was 0.814; in experiment [4] it was -1.75; in experiment [5] it was -2.8; in experiment [6] it was -1.19. Moreover, the z-score in [7] is -0.11 (inactive); in experiment [8], -0.643; in experiment [9], -0.113; in [10] it was 1.63 (inactive); in experiment [11], 0.982; in experiment [12], -0.598 (inactive). For the same molecule, the z-score in [13] was 0.483 (inactive); in [15] it was -0.108 (inactive); in experiment [16] it was 0.759 (inactive); in experiment [17], 0.0468 (inactive); in [18], 0.321 (inactive); in [19] it was -0.0629. In addition, the composite z-score is -0.122 (inactive) in experiment [14] and -0.131 in [20].
Take `C=CC[C@]1(C(=O)OC)N=C(c2ccc(OCCCO)cc2)O[C@H]1c1ccccc1N=[N+]=[N-]`: the z-score in [1] was -1.22; in experiment [2], 0.617; in experiment [3], -0.491; in [4] it was -0.54; in experiment [5], -2.37; in experiment [6] it was 0.54. Besides, the z-score in experiment [7] is 0.147 (inactive); in experiment [8], -1.13; in [9] it was 0.676; in experiment [10], -1.6 (inactive); in [11], -0.344; in experiment [12], -0.352 (inactive). Besides, the z-score in experiment [13] is -0.455 (inactive); in experiment [15] it was 0.935 (inactive); in experiment [16], 1.6 (inactive); in experiment [17], 0.0005 (inactive); in experiment [18] it was -1.12 (inactive); in experiment [19] it was -0.406. The composite z-score in experiment [14] is 0.823 (inactive); in experiment [20], 0.509.
As for `CO[C@H]1O[C@H](CO)[C@@H](OC(=O)Nc2ccc(C(F)(F)F)cc2)[C@H](OC(=O)Nc2ccccc2-c2ccccc2)[C@H]1OC(=O)Nc1ccccc1-c1ccccc1`, the z-score in [1] is -4.38; in [2], 0.158; in experiment [3], -5.26; in experiment [4] it was -3.52; in [5], -3.98; in experiment [6], 0.235. The z-score in experiment [7] was 0.0902 (inactive); in experiment [8], -0.867; in experiment [9], -1.76; in experiment [10], -6.26 (inactive); in [11], -5.27; in [12], 1.39 (inactive). For the same molecule, the z-score was -5.4 (inactive) in [13]; 3.43 (inactive) in [15]; 2.8 (inactive) in experiment [16]; -0.853 (inactive) in experiment [17]; -1.25 (inactive) in [18]; -4.63 in experiment [19]. Moreover, the results for the composite z-score in [14] and in experiment [20] were -0.132 (inactive) and 0.201, respectively.
